Test [1] in a line: qHTS of pediatric cancer cell lines to identify multiple opportunities for drug repurposing: Primary screen for SJ-GBM2 cells (AID 1347091). Further: potency means the concentration at half of the fitted maximal effect. In short, it runs like this: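 Eight- or eleven-point concentration series, 48 h treatment at 37 degrees C in growth media; readout CellTiter-Glo luminescence. Potency and efficacy were taken from the concentration-response curves.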
A general note: qHTS replaces the single test concentration by a dilution series.

Test [2] in a line: qHTS of pediatric cancer cell lines to identify multiple opportunities for drug repurposing: Primary screen for A673 cells (AID 1347092). Further: nearly all actives have a fitted effect of over 45% in size. Further: potency means the concentration at half of the fitted maximal effect. In short, it runs like this:
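Titration-based qHTS on A673 cells: MIPE compounds spanned 11 points (0.78 nM to 46 µM final), NPC compounds 8 points (0.59 nM to 46 µM final). Viability after 48 h was measured by ATP luminescence.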

The nature of test [3]: qHTS of pediatric cancer cell lines to identify multiple opportunities for drug repurposing: Primary screen for NB-EBc1 cells (AID 1347095). Further: potency means the concentration at half of the fitted maximal effect. The method, boiled down:
(§1)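 Quantitative HTS format: each compound titrated (MIPE 11 points from 0.78 nM, NPC 8 points from 0.59 nM) onto cells plated 5 hours earlier. After 48 h at 37 degrees C, CellTiter-Glo luminescence was recorded.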

A short description of test [4]: qHTS of pediatric cancer cell lines to identify multiple opportunities for drug repurposing: Primary screen for U-2 OS cells (AID 1347096). Further: nearly all actives have a fitted effect of over 50% in size. Further: potency means the concentration at half of the fitted maximal effect. In short, it runs like this: (§2)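 Cells (500-1,000/well) in growth media were settled 5 h at 37 degrees C, then given compounds for 48 h. Viability was read as CellTiter-Glo luminescence. Primary runs used MIPE at 11 points (0.78 nM-46 µM) and NPC at 8 points (0.59 nM-46 µM); follow-ups used 11 points.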

The nature of test [5]: qHTS of pediatric cancer cell lines to identify multiple opportunities for drug repurposing: Primary screen for SK-N-SH cells (AID 1347098). Further: nearly all actives have a fitted effect of over 65% in size. Further: potency means the concentration at half of the fitted maximal effect. In short, it runs like this:
(§3)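 Cells (500-1,000/well) rested 5 h, then received compounds for 48 h; metabolically active cells were measured by CellTiter-Glo luminescence. Final concentrations spanned up to 46 µM (MIPE, 11-point) or 0.59 nM-46 µM (NPC, 8-point) in primary screens, 11-point in follow-ups.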

A short description of test [6]: qHTS of pediatric cancer cell lines to identify multiple opportunities for drug repurposing: Primary screen for LAN-5 cells (AID 1347100). Further: potency means the concentration at half of the fitted maximal effect. The method, boiled down: as §2
A short description of test [7]: qHTS of pediatric cancer cell lines to identify multiple opportunities for drug repurposing: Primary screen for BT-12 cells (AID 1347101). Further: nearly all actives have a fitted effect of over 25% in size. Further: potency means the concentration at half of the fitted maximal effect. The method, boiled down: as §3
The nature of test [8]: qHTS of pediatric cancer cell lines to identify multiple opportunities for drug repurposing: Primary screen for Rh18 cells (AID 1347102). Further: nearly all actives have a fitted effect of over 65% in size. Further: potency means the concentration at half of the fitted maximal effect. In short, it runs like this:
as §2

The nature of test [9]: qHTS of pediatric cancer cell lines to identify multiple opportunities for drug repurposing: Primary screen for OHS-50 cells (AID 1347103). Further: nearly all actives have a fitted effect of over 40% in size. Further: potency means the concentration at half of the fitted maximal effect. The method, boiled down: as §3
The nature of test [10]: qHTS of pediatric cancer cell lines to identify multiple opportunities for drug repurposing: Primary screen for RD cells (AID 1347104). Further: nearly all actives have a fitted effect of over 55% in size. Further: potency means the concentration at half of the fitted maximal effect. In short, it runs like this: as §1
The nature of test [11]: qHTS of pediatric cancer cell lines to identify multiple opportunities for drug repurposing: Primary screen for MG 63 (6-TG R) cells (AID 1347105). Further: nearly all actives have a fitted effect of over 50% in size. Further: potency means the concentration at half of the fitted maximal effect. The method, boiled down: as §1
The nature of test [12]: qHTS of pediatric cancer cell lines to identify multiple opportunities for drug repurposing: Primary screen for control Hh wild type fibroblast cells (AID 1347106).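 Further: series mostly up to about 46 µM; a drop in luminescence marks cytotoxicity and a rise apparent proliferation; nearly all actives have a fitted effect of over 55% in size.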 In short, it runs like this: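 Viability after 48 h compound treatment at 37C, 500-1,000 cells/well, read as ATP luminescence with CellTiter-Glo. Primary screens used 11-point (MIPE, 0.78 nM-46 µM) or 8-point (NPC, 0.59 nM-46 µM) final concentrations; follow-up screens used 11-point dilutions.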

Test [13] can be described thus: qHTS of pediatric cancer cell lines to identify multiple opportunities for drug repurposing: Primary screen for Rh30 cells (AID 1347107). Further: series mostly up to about 46 µM; nearly all actives have a fitted effect of over 75% in size. The method, boiled down: as §2
The nature of test [14]: qHTS of pediatric cancer cell lines to identify multiple opportunities for drug repurposing: Primary screen for Rh41 cells (AID 1347108). Further: nearly all actives have a fitted effect of over 70% in size. Further: potency means the concentration at half of the fitted maximal effect. The method, boiled down: as §1
The nature of test [15]: qHTS of pediatric cancer cell lines to identify multiple opportunities for drug repurposing: Primary screen for SK-N-MC cells (AID 1347093). Further: potency means the concentration at half of the fitted maximal effect. In short, it runs like this:
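Metabolically active cells were quantified by ATP-dependent luminescence (CellTiter-Glo, 15 min at room temperature) following 48 h treatment. Cells had been plated at 500-1,000 per well and settled for 5 h beforehand.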

A short description of test [16]: qHTS of pediatric cancer cell lines to identify multiple opportunities for drug repurposing: Primary screen for BT-37 cells (AID 1347094). Further: potency means the concentration at half of the fitted maximal effect. The method, boiled down:
as §1

Test [17] can be described thus: qHTS of pediatric cancer cell lines to identify multiple opportunities for drug repurposing: Primary screen for Saos-2 cells (AID 1347097). Further: nearly all actives have a fitted effect of over 40% in size. Further: potency means the concentration at half of the fitted maximal effect. In short, it runs like this:
as §1

Test [18] can be described thus: qHTS of pediatric cancer cell lines to identify multiple opportunities for drug repurposing: Confirmatory screen for NB1643 cells (AID 1347109). Further: nearly all actives have a fitted effect of over 45% in size. Further: potency means the concentration at half of the fitted maximal effect. In short, it runs like this: as §2
The nature of test [19]: qHTS of pediatric cancer cell lines to identify multiple opportunities for drug repurposing: Confirmatory screen for A673 cells (AID 1347110).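 Further: cells exposed to compound for 48 h before the viability read; nearly all actives have a fitted effect of over 65% in size.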 Further: potency means the concentration at half of the fitted maximal effect. In short, it runs like this:
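Forty-eight-hour viability assay. Follow-up compounds ran at 11-point dilutions; positive control bortezomib at 2.3 uM final, neutral control DMSO.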

Test [20] is described as follows: qHTS of pediatric cancer cell lines to identify multiple opportunities for drug repurposing: Primary screen for NB1643 cells (AID 1347099). Further: nearly all actives have a fitted effect of over 50% in size. Further: potency means the concentration at half of the fitted maximal effect. The method, boiled down:
as §1

The structures appear in SMILES notation. Inconclusive results are not listed. Calls of active or inactive are those of the source. The call rests on the fitted dose curve; in most records, active means well fitted curve in the direction sought with a large enough effect; inconclusive means small, poorly fitted or top-dose-only effect, or another doubt; inactive means no such curve, though single readings can be large; an effect the other way counts as inactive or inconclusive.

Regarding `c1cc2ccc3cccc4ccc(c1)c2c34`, the Potency entry in test [1], in test [2], in test [3], in [4], in [5] and in [6] was “inactive” each time. Further, the Potency entry in [7], in [8], in test [9], in [10], in test [11] and in test [12] was “inactive” each time. Further, the Potency entry in test [13] and in test [14] was “inactive” in each case.
As for `C=CCON=C(C[C@H]1O[C@@H]2O[C@]3(C)CC[C@@H]4[C@H](C)CC[C@@H]([C@H]1C)[C@@]24OO3)[C@H]1O[C@@H]2O[C@]3(C)CC[C@H]4[C@H](C)CC[C@@H]([C@@H]1C)[C@@]24OO3`, the Potency is 372 nM (active) in test [1]; 332 nM (active) in [15]; 432 nM (active) in [16]; 372 nM (active) in test [3]; 469 nM (active) in [6]; 344 nM (active) in [7]. Further, the Potency in test [9] is 306 nM (active); in test [14] it was 469 nM (active); in test [18] it was 414 nM (active). Besides, the Potency entry in [4], in test [17], in test [5], in [12] and in test [13] was “inactive” each time.
As for `Cc1ccccc1-n1c(Cn2cnc3c(N)ncnc32)nc2cccc(C)c2c1=O`, the Potency in test [1] is 187 nM (active); in test [2], 590 nM (active); in [15], 20.9 nM (active); in test [3] it was 743 nM (active); in [4] it was 14800 nM (active); in test [17] it was 132 nM (active). Also, the Potency was 8570 nM (active) in [5]; 264 nM (active) in test [6]; 1050 nM (active) in [8]; 61.1 nM (active) in test [9]; 2350 nM (active) in test [10]; 590 nM (active) in [14]. Further, the Potency result in test [18] and in test [19] was “inactive” in each case.
As to `CC(Cc1ccc(O)cc1)NCC(O)c1cc(O)cc(O)c1` (configuration not stated), the Potency result in [1], in test [2], in [15], in test [3], in test [4] and in test [17] was “inactive” in each case. Also, the Potency entry in [5], in test [6], in [7], in test [8], in test [9] and in [10] was “inactive” each time. The Potency result in test [11], in test [12], in test [13] and in test [14] was “inactive” throughout.
As for `CC(=O)OCC1=C(C(=O)O)N2C(=O)[C@@H](N)[C@@H]2SC1`, the Potency was 2350 nM (active) in test [1]; 23500 nM (active) in [15]; 1220 nM (active) in test [16]; 935 nM (active) in test [17]; 1370 nM (active) in test [7]; 1370 nM (active) in test [9]. The Potency entry in test [4], in [8], in [12], in test [13] and in test [14] was “inactive” throughout.
Regarding `O=C(Oc1ccc([N+](=O)[O-])cc1)N1CCC(C(O)(c2ccc3c(c2)OCO3)c2ccc3c(c2)OCO3)CC1`, the Potency result in [1], in [3], in [4], in [17], in [5] and in test [6] was “inactive” in each case. Besides, the Potency entry in [7], in test [10], in [11], in [12], in test [13] and in test [14] was “inactive” throughout. In addition, the Potency in [15] was 16600 nM (active).
Consider `CCCN(CCC)c1c([N+](=O)[O-])cc(S(N)(=O)=O)cc1[N+](=O)[O-]`, for which the Potency in [1] was 43300 nM (active); in test [15] it was 38600 nM (active); in test [3], 30600 nM (active); in test [17], 30600 nM (active); in [5], 49800 nM (active); in test [20], 48600 nM (active). For the same compound, the Potency is 28200 nM (active) in test [7]; 28200 nM (active) in test [9]; 38600 nM (active) in test [10]; 48600 nM (active) in test [11]; 38600 nM (active) in test [14]. For the same compound, the Potency result in test [12] was “inactive”.
For the compound `CCC(=O)OC1CCC2C3CCC4=CC(=O)CC[C@@]4(C)C3CC[C@]12C` (some centres not stated), the Potency entry in [1], in test [3], in test [4], in [17], in test [5] and in [20] was “inactive” each time. Also, the Potency entry in [6], in test [7], in [8], in test [10], in [11] and in [12] was “inactive” throughout. The Potency result in test [13], in test [14], in test [18] and in [19] was “inactive” in each case. Further, the Potency in [15] was 9350 nM (active).
Turning to `CCc1c(C(=O)C(N)=O)c2c(OCC(=O)O)cccc2n1Cc1ccccc1`, the Potency entry in test [1], in test [16], in [3], in test [4], in test [17] and in test [5] was “inactive” throughout. The Potency entry in test [20], in [6], in test [7], in test [8], in test [9] and in test [10] was “inactive” each time. For the same compound, the Potency result in test [12], in [13] and in test [14] was “inactive” in each case.
In the case of `Nc1ccc(Sc2ccc(N)cc2)cc1`, the Potency entry in test [1], in test [15], in test [3], in test [4], in test [5] and in [6] was “inactive” each time. Moreover, the Potency entry in test [7], in [8], in test [9], in [10], in test [11] and in [12] was “inactive” throughout. Also, the Potency entry in test [13] and in test [14] was “inactive” throughout.
On to `O=C(N[C@@H](COc1ccc2[nH]c(=O)[nH]c2c1)c1ccccc1)c1cccn(Cc2ccc(F)c(F)c2)c1=O`, for which the Potency in test [1] was 20900 nM (active); in test [15], 18700 nM (active); in [17], 18700 nM (active); in test [9] it was 30600 nM (active). The Potency entry in test [4], in test [6], in test [12] and in test [13] was “inactive” each time.
For `O=c1[nH]c2ccccc2n1C1CCN(Cc2ccc(-c3[nH]c4cc5ncnc5cc4nc3-c3ccccc3)cc2)CC1`, the Potency was 3320 nM (active) in [1]; 833 nM (active) in test [15]; 20900 nM (active) in test [3]; 16600 nM (active) in test [17]; 20900 nM (active) in test [20]; 14800 nM (active) in test [6]. In addition, the Potency in test [9] was 1720 nM (active). For the same compound, the Potency result in test [5] and in test [12] was “inactive” throughout.
As to `CC(=Cc1csc(C)n1)[C@@H]1C[C@H]2O[C@]2(C)CCC[C@H](C)[C@@H](O)[C@@H](C)C(=O)C(C)(C)[C@@H](O)CC(=O)O1`, the Potency in test [1] was 29.6 nM (active); in test [15] it was 1 nM (active); in test [3] it was 16.6 nM (active); in test [17], 1 nM (active); in [6] it was 1 nM (active); in [9] it was 1 nM (active). In test [19], the Potency was 7.4 nM (active). Further, the Potency result in test [4], in test [5], in test [20], in test [7], in test [8] and in test [12] was “inactive” each time. For the same compound, the Potency result in test [13] was “inactive”.
For `CN[C@@H]1Cc2cccc3[nH]c(=O)n(c23)C1`, the Potency result in test [1], in test [15], in test [3], in test [4], in test [17] and in [5] was “inactive” in each case. The Potency entry in test [20], in test [6], in test [7], in [8], in [10] and in test [12] was “inactive” each time. Further, in test [13], the Potency entry was “inactive”.
With `C1=C2CCCN[C@H]2[C@@H]2C[C@H]1[C@@H]1CCCCN1C2`, the Potency entry in [1], in test [3], in test [4], in test [17], in test [5] and in test [6] was “inactive” each time. The Potency entry in test [7], in test [8], in test [9], in test [10], in test [12] and in test [13] was “inactive” each time. In addition, in test [14], the Potency result was “inactive”.
